Compound activity deposited in PubChem BioAssay by University of Kansas High Throughput Screening Laboratory.
The list is not random: actives were taken first. Their share in the collection is about 3.6%.
mHTT-CaM PPI inh: inhibitors of human mutant huntingtin-calmodulin interaction | P42858 | AlphaScreen His-mHTT/GST-CaM binding, luminescence | inhibition, % at 15 µM | 190,000 tested, 3.6% active | AID 1671202;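 note: 0% = both proteins with DMSO and 100% = one protein alone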
Target sequence (P42858 whole entry, looked up, stated change not applied): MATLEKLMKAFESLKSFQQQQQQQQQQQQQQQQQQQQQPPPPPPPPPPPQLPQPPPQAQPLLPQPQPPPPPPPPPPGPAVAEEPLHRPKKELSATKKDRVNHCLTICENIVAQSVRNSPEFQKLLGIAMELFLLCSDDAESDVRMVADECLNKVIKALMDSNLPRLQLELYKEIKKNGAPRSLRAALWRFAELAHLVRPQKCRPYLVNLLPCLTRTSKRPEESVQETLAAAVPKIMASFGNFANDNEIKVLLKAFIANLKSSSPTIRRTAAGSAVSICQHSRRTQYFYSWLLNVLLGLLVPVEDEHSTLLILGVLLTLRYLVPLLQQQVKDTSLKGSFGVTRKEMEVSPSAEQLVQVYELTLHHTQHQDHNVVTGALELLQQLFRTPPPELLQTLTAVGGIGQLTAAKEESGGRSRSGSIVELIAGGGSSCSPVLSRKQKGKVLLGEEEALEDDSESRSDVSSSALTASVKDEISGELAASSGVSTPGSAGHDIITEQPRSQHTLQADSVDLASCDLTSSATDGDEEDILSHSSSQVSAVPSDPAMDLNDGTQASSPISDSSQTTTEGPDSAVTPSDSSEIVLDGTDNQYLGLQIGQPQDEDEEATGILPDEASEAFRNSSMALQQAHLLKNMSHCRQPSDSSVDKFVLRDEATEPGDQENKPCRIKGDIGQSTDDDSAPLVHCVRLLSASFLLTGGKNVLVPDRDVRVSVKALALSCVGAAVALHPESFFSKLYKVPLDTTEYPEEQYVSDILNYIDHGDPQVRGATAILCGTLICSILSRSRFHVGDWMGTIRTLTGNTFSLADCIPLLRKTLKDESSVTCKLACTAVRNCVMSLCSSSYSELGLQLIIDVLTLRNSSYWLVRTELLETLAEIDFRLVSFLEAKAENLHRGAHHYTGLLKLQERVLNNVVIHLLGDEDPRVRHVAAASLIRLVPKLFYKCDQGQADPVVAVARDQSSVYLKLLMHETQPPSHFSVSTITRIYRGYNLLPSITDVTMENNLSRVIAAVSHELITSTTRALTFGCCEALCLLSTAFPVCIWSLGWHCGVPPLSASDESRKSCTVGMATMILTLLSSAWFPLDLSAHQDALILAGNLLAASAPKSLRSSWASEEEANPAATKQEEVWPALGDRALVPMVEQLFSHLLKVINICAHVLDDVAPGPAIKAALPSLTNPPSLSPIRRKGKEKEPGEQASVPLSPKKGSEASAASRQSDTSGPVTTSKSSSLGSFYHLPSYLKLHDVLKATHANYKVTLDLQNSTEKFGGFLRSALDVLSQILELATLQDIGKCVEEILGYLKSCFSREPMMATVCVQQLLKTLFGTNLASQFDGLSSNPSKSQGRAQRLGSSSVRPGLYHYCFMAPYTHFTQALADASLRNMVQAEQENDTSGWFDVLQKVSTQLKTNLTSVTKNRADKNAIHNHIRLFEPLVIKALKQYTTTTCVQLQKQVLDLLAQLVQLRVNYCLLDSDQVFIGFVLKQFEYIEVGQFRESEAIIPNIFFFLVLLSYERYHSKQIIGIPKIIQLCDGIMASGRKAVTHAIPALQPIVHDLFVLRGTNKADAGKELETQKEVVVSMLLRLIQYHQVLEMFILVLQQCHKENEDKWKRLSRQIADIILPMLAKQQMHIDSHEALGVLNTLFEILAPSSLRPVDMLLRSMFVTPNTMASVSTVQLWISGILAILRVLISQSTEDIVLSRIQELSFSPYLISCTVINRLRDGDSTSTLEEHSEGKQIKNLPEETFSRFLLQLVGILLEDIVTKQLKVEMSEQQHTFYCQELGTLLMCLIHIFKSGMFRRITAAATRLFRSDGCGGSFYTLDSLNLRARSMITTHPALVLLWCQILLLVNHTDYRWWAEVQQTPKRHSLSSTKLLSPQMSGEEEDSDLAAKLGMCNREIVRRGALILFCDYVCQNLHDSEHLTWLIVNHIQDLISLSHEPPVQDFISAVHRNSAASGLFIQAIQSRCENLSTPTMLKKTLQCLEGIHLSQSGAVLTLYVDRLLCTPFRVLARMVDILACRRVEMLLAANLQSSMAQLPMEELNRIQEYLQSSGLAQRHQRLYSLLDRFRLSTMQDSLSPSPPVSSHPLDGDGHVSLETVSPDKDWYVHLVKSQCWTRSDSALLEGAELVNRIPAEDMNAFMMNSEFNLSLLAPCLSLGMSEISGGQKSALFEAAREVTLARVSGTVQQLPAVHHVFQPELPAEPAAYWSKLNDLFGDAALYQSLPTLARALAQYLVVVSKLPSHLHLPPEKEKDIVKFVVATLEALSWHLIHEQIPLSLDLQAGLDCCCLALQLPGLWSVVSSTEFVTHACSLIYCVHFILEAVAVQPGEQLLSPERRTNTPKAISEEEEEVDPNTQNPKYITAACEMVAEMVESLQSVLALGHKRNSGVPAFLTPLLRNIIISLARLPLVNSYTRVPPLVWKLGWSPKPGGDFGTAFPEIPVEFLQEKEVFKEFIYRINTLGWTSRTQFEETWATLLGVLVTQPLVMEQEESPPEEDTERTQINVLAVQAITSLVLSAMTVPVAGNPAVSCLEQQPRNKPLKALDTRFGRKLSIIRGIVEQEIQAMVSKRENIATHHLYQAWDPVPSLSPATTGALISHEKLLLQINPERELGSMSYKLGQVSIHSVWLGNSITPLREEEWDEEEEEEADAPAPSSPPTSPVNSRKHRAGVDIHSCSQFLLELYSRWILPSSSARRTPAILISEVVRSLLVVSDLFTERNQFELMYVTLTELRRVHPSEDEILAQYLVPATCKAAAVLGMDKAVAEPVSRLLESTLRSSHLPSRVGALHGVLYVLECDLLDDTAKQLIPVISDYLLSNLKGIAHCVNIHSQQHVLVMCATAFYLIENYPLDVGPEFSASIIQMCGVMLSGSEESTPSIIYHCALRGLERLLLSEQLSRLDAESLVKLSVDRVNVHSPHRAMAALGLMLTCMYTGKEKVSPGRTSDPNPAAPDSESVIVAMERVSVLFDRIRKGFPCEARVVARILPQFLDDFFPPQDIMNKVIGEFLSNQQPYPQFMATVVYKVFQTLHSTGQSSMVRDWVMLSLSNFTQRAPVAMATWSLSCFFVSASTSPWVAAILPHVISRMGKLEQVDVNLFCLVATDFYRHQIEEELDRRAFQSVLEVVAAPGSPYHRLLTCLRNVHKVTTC
Pf apPOL inh: Pf-apPOL DNA polymerase inhibition; Recombinant Pf-apPOL, molecular beacon fluorescence, 1.5 h; 210,000 tested, 0.25% active; inhibition, % at 10 µM
* = called active by the depositor; . = not tested or not shown; + = active, no number; ! = not active in a repeat. Cut-off read from the data, not from the text of the source: active = inhibition above about 50%; inactive = the rest.

SMILES | mHTT-CaM PPI inh | Pf apPOL inh
COc1ccccc1NC(=O)c1c(NCc2cccnc2)sc2c1CCCCC2 | 80.0* | -19.2
COc1ccc(C=C2SC(=S)N(C(C)C(=O)O)C2=O)cc1OC (centres undefined) | -3.6 | -8.0
Cc1cc(C)c(N2C(=O)NC(=O)/C(=C\c3ccc([N+](=O)[O-])o3)C2=O)c(C)c1 | 60.0* | -12.2
Cn1cc(C(=O)N2CCN(c3ccccn3)CC2)c2cccnc21 | -10.5 | -0.2
Cc1nc2c(C(=O)NCc3ccccc3)cnn2c(C)c1Cc1cccc(Br)c1 | 66.0* | -6.3
CCCOc1ccc(C(=O)Nc2ccccc2C)cc1 | -6.9 | 90.0*
Cc1ccnc(N2CCC(C(=O)NCc3ccccc3Cl)CC2)n1 | -6.9 | -0.2
COc1cc2c(cc1OC)C(C(=O)Nc1cnc3ccccc3c1)C(c1cccnc1)N(C)C2=O (centres undefined) | 4.0 | 0.7
CSc1cccc(NC(=O)N2CCCC2c2nc(-c3ccc(F)cc3)no2)c1 (centres undefined) | 15.2 | -1.1
O=[N+]([O-])c1ccc(NC(c2ccco2)c2ccc3cccnc3c2O)cc1 (centres undefined) | 100.0* | -4.6
O=S(=O)(NCCC1C=CCCC1)c1ccc(Br)s1 (centres undefined) | -40.9 | .
COc1cc(C=C2SC(=S)N(c3ccc(O)c(C(=O)O)c3)C2=O)ccc1O | 54.3* | 6.2
C=CCNC(=O)C1COC2(CCC(C)CC2)N1C(=O)c1ccccc1F (centres undefined) | -3.5 | 1.5
Cc1ccc(NC(=O)Cc2nc3ccccc3n2CCC#N)cc1 | -3.6 | -2.7
N#Cc1c(SCC(=O)c2ccc(Cl)s2)sc2c(O)cc(=O)[nH]c12 | 62.7* | .
COc1ccc(C(NC(C)=O)c2ccc3cccnc3c2O)cc1OC (centres undefined) | 100.0* | -24.2
COc1ccc(CC(=O)Nc2sc3c(c2C(N)=O)CCCCCC3)cc1OC | 5.5 | -1.4
CN(CC1(C)CCOCC1)S(=O)(=O)c1cccc(C(F)(F)F)c1 | -4.1 | -0.5
Cc1ccc(NC(=O)C2CC(=O)N(CCc3c[nH]c4ccc(F)cc34)C2)cc1C (centres undefined) | 26.7 | -4.2
NNc1ncnc2sc3c(c12)CCN(Cc1ccccc1)C3 | 90.4* | 0.0
Cc1ccc(-c2cc(C(=O)N3CCN(c4ccccn4)CC3)c(C)[nH]2)cc1 | 77.4* | -1.9
CNC(=O)N1CCCC(c2cccc(C(=O)N3CCN(c4cc(C)ccc4C)CC3)c2)C1 (centres undefined) | 80.1* | -5.5
Cc1ccc2sc(NC(=O)Cc3ccccc3)nc2c1C | -4.6 | -2.5
COc1ccc(CCNC(=O)COc2cc(=O)n3ccccc3n2)cc1 | -20.1 | -10.1
Nc1ccccc1NCCOc1ccccc1 | 78.6* | 1.5
SMILES | mHTT-CaM PPI inh | Pf apPOL inh
CCOc1ccc(C(O)=C2C(=O)C(=O)N(CCOC)C2c2ccccc2F)cc1 (centres undefined) | -1.3 | 0.1
Nc1nonc1/C(=N\O)N1CCN(c2ccc(Cl)cc2[N+](=O)[O-])CC1 | + | -7.7
COc1ccccc1CC(=O)N1CCC(c2nc(C(=O)N3CCCCC3)c(C)o2)CC1 | 11.1 | -1.1
CCOc1cc(/C=C2\C(=O)ON=C2C)ccc1OCc1ccccc1 | 15.0 | 2.3
CCn1cc2c3c(cccc31)CN(C(=O)c1ccc(F)cc1)CC2 | 29.6 | -6.4
COc1ccc(N2C(=O)CCC(C(=O)Nc3cc(OC)ccc3OC)C2c2ccc(F)cc2)cc1 (centres undefined) | 38.0 | -1.6
Cc1ccc(C2CC(C(F)(F)F)n3ncc(C(=O)Nc4ccccc4C)c3N2)cc1 (centres undefined) | 18.0 | 0.5
CC(C)CC(C)NC(=O)c1nn(-c2ccc(F)cc2)c2ncccc12 (centres undefined) | -21.8 | -0.8
COc1cc(NC(=O)Cn2cnc([N+](=O)[O-])n2)cc([N+](=O)[O-])c1 | 3.0 | 1.6
CCOC(=O)c1ccc(NC(=O)N2CCCC2c2cccc(F)c2)cc1 (centres undefined) | -13.1 | -6.3
CCC(C)NC(=O)c1oc2ccc(S(=O)(=O)N3CCCC3)cc2c1C (centres undefined) | 7.0 | -5.5
Cc1cc(NC(=O)c2ccccc2)ccc1NC(=O)c1ccccc1 | 1.6 | -4.8
COc1ccc(Nc2n[nH]nc2C(=O)Nc2cccc(SC)c2)cc1 | 50.0* | 1.5
COc1ccc(-n2nc3c(c2NC(=O)c2ccco2)CS(=O)(=O)C3)cc1 | 4.0 | 0.9
O=C(CSc1n[nH]c(-c2ccccc2)n1)c1ccc(O)cc1O | 1.3 | -0.2
COc1ccc(C(=O)C=Cc2ccc(OC)c(OC)c2)c(OC)c1 | 13.0 | -15.8
COc1ccc2c(c1)N1CCN(c3ccccc3OC)CC1C(C(=O)NC1CC1)C2 (centres undefined) | 58.7* | -2.3
Cn1cc(C(c2ccc([N+](=O)[O-])o2)c2cn(C)c3ccccc23)c2ccccc21 | 65.0* | -0.4
COc1ccc(OC)c(C2C=C(c3cccc(Br)c3)Nc3nnnn32)c1 (centres undefined) | 56.0* | 8.9
Cc1ccc(NC(=O)c2ccc3c(c2)N(S(C)(=O)=O)CC3)cc1 | -3.4 | -2.3
COc1ccc(CNC(=O)[C@@H]2CC=C[C@@H]3CCN(Cc4ccc(Cl)c(Cl)c4)C(=O)[C@@H]32)cc1 | 94.4* | -8.4
NNC(=O)c1ccc2[nH]c3c(c2c1)CCCC3 | 11.3 | 3.4
COc1ccc(CSc2n[nH]c(-c3ccc(OC)cc3)n2)cc1 | -7.5 | 2.2
O=C1C(=O)N(CCCO)C(c2ccccc2F)C1=C(O)c1ccccc1 (centres undefined) | 1.8 | 6.0
COc1cccc(C2CC(c3ccc(Cl)cc3)=NC(C(C)C)N2)c1O (centres undefined) | 18.0 | -4.6
SMILES | mHTT-CaM PPI inh | Pf apPOL inh
CC(=O)C1=C(C)NC(SCC(=O)c2ccccc2)=C(C#N)C1c1ccc(Cl)cc1 (centres undefined) | -22.3 | 5.1
O=c1c2ccccc2c(-c2ccccc2)nn1-c1cc(N2CCCC2)ccc1[N+](=O)[O-] | 34.0 | 0.2
CC(C)n1nc(CNC(=O)c2cnccn2)c2ccccc21 | -2.6 | -2.5
O=C(Nc1c2c(nn1-c1ccccc1)CSC2)c1ccco1 | 77.0* | -11.5
Cc1cccc(CN2C(=O)CCC2(C)C(=O)NC2CCCC2)c1 (centres undefined) | -8.1 | 2.0
Cc1ccc(C2(O)NC(S)=C(C#N)C(c3ccc(F)cc3)C2[n+]2ccccc2)cc1 (centres undefined) | 82.0* | 0.5
c1ccc(-n2ncc3c(NCCc4c[nH]c5ccccc45)nnnc32)cc1 | 26.0 | -2.0
COCCOCC(=O)N1c2ccccc2C(C)(c2ccc(Cl)cc2)CC1(C)C (centres undefined) | 34.0 | -6.4
CCOc1ccc(Nc2nc(-c3ccc(OC)c(F)c3)cs2)cc1 | 32.0 | -4.0
Cc1cc(C)c(S(=O)(=O)N=C2C=CC(=O)c3ccccc32)cc1C | 98.0* | 4.7
CCN1C(=O)C(C)(C(=O)Nc2cc(C)cc(C)c2)Oc2cccnc21 (centres undefined) | -13.3 | -1.3
Cc1ccccc1NC(=O)N1CCC(c2nc(C(=O)N(C)C)c(C)o2)CC1 | -1.7 | -8.2
C=CCc1ccccc1OC1OC(CO)C(O)C(O)C1NC(C)=O (centres undefined) | -1.9 | -11.4
COc1ccc2[nH]cc(CCN3CC(C(=O)Nc4cccc(C)c4C)CC3=O)c2c1 (centres undefined) | 14.8 | 1.5
CCc1[nH]nc(-c2ccccc2)c1NC(=O)C(C)(C)C | -6.9 | 10.8
CC(=O)C1=C(C)NC(SCC(=O)c2cccc([N+](=O)[O-])c2)=C(C#N)C1c1cccc(C)c1 (centres undefined) | 61.9* | -11.3
